# Reference: PubChem BioAssay
# Active and inactive are the calls of the source.
# Key:
# [1] = E. coli DRC41 culture turbidity changes, primary screen, E. coli filamentation inducer project, strain DRC41, OD650, 48 h (AID 1152);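 further: E. coli MC1000 strain DRC41 lacking acrAB efflux pump and sulA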; conditions: E. coli DRC41 (acrAB sulA), higher = more signal, called active from +8 up or from −8 down
# [2] = small-molecule binders of probe aLefty1, primary screen, biochemical, small-molecule microarray, 635/667 nm fluorescence (AID 1153); conditions: higher = more signal;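 further: score merges spot fluorescence with signal-to-noise ratio from the scanned slide images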
# [3] = PSAC antagonists in infected red cells, primary screen, cell-based, P. falciparum Indochina, OD700, 1 h (AID 1154); conditions: P. falciparum Indochina infected RBC osmotic lysis, higher = more signal, called active from +8 up or from −8 down
# [4] = PSAC antagonists in infected red cells, primary screen, cell-based, P. falciparum Indochina, OD700, 2 h (AID 1155);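 further: lysis reports solute entry through the parasite surface anion channel PSAC; channel blockers reduce lysis of infected cells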; conditions: P. falciparum Indochina infected erythrocytes, osmotic lysis OD700; higher = more signal, called active from +8 up or from −8 down
# [5] = osmotic lysis modulators in infected erythrocytes, primary screen, PSAC antagonist project, cell-based, P. falciparum Indochina, OD700, 3 h (AID 1156); conditions: higher = more signal, called active from +8 up or from −8 down
# [6] = PSAC antagonists in infected red cells, primary screen, cell-based, P. falciparum Indochina, OD700, 18 h (AID 1157); conditions: P. falciparum Indochina infected erythrocytes, osmotic lysis OD700, 18 h; higher = more signal, called active from +8 up or from −8 down
# [7] = modulators of S6 phosphorylation in cells, primary screen, cell-based, A549, cytoblot, luminescence, serum-stimulated (AID 1158); conditions: A549 phospho-S6 cytoblot, 5 h, higher = more signal;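 further: serum-stimulated A549 lung adenocarcinoma cells; signal is phosphorylated S6 detected by cytoblot immunostaining with HRP secondary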
# [8] = biological target: NADPH oxidase 2 (Homo sapiens) (UniProt P04839); test: NOX2-dependent H2O2 signal modulators, primary screen, NOX inhibitor project, cell-based, HEK293-NOX2, PMA-stimulated, Amplex Red fluorescence (AID 1159); conditions: 45 min, higher = more signal, called active from +8 up or from −8 down; further: test concentration not given here
# NADPH oxidase 2 (Homo sapiens), sequence (P04839 whole entry, looked up): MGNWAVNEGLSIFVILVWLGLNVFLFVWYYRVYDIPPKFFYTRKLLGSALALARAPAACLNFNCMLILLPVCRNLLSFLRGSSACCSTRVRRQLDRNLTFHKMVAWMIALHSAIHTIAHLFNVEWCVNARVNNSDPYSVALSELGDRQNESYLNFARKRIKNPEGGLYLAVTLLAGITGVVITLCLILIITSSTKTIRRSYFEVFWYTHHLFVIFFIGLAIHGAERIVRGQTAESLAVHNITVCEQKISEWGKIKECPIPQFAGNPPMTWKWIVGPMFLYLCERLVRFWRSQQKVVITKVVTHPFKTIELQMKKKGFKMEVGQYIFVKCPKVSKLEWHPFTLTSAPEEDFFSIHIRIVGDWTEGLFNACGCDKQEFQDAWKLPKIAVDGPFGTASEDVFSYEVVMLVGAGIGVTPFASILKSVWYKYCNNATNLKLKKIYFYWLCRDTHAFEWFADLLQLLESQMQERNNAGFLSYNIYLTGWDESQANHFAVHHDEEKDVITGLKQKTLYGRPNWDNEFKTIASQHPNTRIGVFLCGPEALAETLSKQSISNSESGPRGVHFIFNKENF
# [9] = biological target: NADPH oxidase 4 (Homo sapiens) (UniProt Q9NPH5); test: NOX4-dependent H2O2 signal modulators, primary screen, NOX inhibitor project, cell-based, HEK293-NOX4, tetracycline-induced, Amplex Red fluorescence (AID 1160); conditions: 45 min, higher = more signal, called active from +8 up or from −8 down
# NADPH oxidase 4 (Homo sapiens), sequence (Q9NPH5 whole entry, looked up): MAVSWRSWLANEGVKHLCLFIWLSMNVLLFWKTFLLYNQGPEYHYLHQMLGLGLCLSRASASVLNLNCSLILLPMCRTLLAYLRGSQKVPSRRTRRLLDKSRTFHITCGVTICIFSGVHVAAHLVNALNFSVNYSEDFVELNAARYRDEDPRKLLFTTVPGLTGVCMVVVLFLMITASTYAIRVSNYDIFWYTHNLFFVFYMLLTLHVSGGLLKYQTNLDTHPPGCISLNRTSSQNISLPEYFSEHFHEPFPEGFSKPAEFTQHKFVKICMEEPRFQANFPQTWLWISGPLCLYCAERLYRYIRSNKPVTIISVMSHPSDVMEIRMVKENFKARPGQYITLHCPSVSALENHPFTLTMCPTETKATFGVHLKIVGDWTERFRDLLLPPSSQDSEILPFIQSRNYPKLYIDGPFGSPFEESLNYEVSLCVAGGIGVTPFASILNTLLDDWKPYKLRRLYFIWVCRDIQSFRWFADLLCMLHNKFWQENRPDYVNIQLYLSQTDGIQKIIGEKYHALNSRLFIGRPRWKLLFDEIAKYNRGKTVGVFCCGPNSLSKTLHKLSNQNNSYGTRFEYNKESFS
# [10] = biological target: NADPH oxidase 5 (Homo sapiens) (UniProt Q96PH1); test: NOX5-dependent H2O2 signal modulators, primary screen, NOX inhibitor project, cell-based, HEK293-NOX5, Amplex Red fluorescence (AID 1161); conditions: HEK293-NOX5, ionomycin, 45 min, higher = more signal
# NADPH oxidase 5 (Homo sapiens), sequence (Q96PH1 whole entry, looked up): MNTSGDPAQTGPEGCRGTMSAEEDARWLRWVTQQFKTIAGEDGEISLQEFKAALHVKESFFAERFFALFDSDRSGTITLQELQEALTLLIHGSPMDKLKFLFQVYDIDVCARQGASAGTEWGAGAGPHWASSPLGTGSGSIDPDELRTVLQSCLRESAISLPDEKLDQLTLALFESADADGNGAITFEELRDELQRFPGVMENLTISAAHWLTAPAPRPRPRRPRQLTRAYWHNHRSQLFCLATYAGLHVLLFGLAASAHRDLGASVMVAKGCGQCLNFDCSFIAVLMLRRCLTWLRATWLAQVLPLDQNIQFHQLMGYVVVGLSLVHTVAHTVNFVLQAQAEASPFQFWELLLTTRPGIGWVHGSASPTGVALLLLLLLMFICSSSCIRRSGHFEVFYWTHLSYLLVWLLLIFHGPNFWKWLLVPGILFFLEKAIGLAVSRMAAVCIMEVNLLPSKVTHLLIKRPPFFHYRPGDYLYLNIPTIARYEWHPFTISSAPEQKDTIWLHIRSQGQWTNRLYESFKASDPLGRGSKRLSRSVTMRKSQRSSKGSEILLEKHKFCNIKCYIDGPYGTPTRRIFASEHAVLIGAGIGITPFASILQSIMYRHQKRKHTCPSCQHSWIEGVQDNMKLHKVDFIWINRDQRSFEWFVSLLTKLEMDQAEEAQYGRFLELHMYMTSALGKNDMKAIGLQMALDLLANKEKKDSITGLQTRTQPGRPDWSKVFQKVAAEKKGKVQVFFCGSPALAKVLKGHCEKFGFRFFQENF
# [11] = A549 cell viability effects, profiling panel, calcein-AM fluorescence, 48 h, basal (AID 1162); conditions: higher = more signal; further: test concentration not given here
# [12] = adipocyte viability effects, profiling panel, cell-based, 3T3-L1 adipocytes, calcein-AM fluorescence, 48 h, basal (AID 1163); conditions: 3T3-L1 adipocytes viability, higher = more signal; further: test concentration not given here
# [13] = HepG2 cell viability effects, profiling panel, calcein-AM fluorescence, 48 h, basal (AID 1164); conditions: higher = more signal; further: test concentration not given here
# [14] = MM1S cell viability effects, profiling panel, calcein-AM fluorescence, 48 h, basal (AID 1165); conditions: higher = more signal;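 further: viability of MM1S multiple myeloma cells under basal unstimulated conditions; test concentration not given here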
# [15] = basal RPMI8226 viability, no added stimulus, profiling panel, cell-based, calcein-AM fluorescence, 48 h, PK04 Diversity Set (AID 1166); conditions: RPMI8226 myeloma viability, higher = more signal;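 further: cells grown under basal conditions without added stimulus; test concentration not given here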
# [16] = basal HepG2 mitochondrial membrane potential changes, profiling panel, cell-based, JC-1 fluorescence, 24 h, 100 nL compound (AID 1167); conditions: higher = more signal; further: test concentration not given here
# [17] = basal 3T3-L1 adipocyte mitochondrial potential changes, profiling panel, cell-based, JC-1 fluorescence, 3T3-L1 adipocytes, 24 h, 100 nL compound (AID 1168); conditions: JC-1 mitochondrial fluorescence, higher = more signal, called active from +8 up or from −8 down; further: test concentration not given here
# [18] = basal RPMI8226 mitochondrial membrane potential changes, profiling panel, cell-based, JC-1 fluorescence, 24 h, 100 nL compound (AID 1169); conditions: RPMI8226 myeloma, JC-1 mitochondrial potential fluorescence, higher = more signal; further: test concentration not given here
# [19] = basal MM1S mitochondrial membrane potential changes, profiling panel, cell-based, JC-1 fluorescence, 24 h, 100 nL compound (AID 1170); conditions: higher = more signal; further: test concentration not given here
# [20] = A549 lung cancer cell viability effects, profiling panel, resazurin fluorescence, 24 h, PK04 Diversity Set (AID 1171); conditions: higher = more signal, called active from +8 up or from −8 down; further: test concentration not given here
SMILES,z-score [1],composite z-score [2],z-score [3],z-score [4],z-score [5],z-score [6],z-score [7],z-score [8],z-score [9],z-score [10],z-score [11],z-score [12],z-score [13],z-score [14],z-score [15],z-score [16],z-score [17],z-score [18],z-score [19],z-score [20]
CC(C)=NOC(C)CN1CCCCc2nc(C)c(C)cc21 (stereo not given),-0.866 (inactive),-0.145,-0.147 (inactive),-0.16 (inactive),-0.565 (inactive),0.195 (inactive),-0.618,-0.0962 (inactive),-0.278 (inactive),-0.417,0.0529,-0.047,-0.018,-0.3,-0.637,-0.792,-0.78 (inactive),-0.633,0.354,-0.585 (inactive)
CC(=O)OC[C@H]1O[C@H](CCON=C(C)CCN2CCCc3nc(C)c(C)cc32)C=C[C@@H]1OC(C)=O,0.198 (inactive),0.0861,2.13 (inactive),1.25 (inactive),0.872 (inactive),0.489 (inactive),-1.17,0.152 (inactive),0.11 (inactive),0.207,0.235,-0.9,-0.667,-1.85,-1.27,-0.689,-0.805 (inactive),1.03,-0.033,-0.221 (inactive)
CCOC(=O)CCN1C(=O)[C@H]2[C@H]3[C@H](O)[C@H](O)CC(=O)[C@@H]3CC[C@H]2C1=O,-0.851 (inactive),-0.407,0.781 (inactive),0.411 (inactive),-0.737 (inactive),0.305 (inactive),-0.373,0.583 (inactive),0.41 (inactive),-0.0545,-0.856,0.314,-0.0609,-0.885,0.456,-0.385,-0.368 (inactive),-0.798,0.325,0.699 (inactive)
CCOC(=O)[C@H](Cc1ccccc1)NC(=O)CCC1CC(OC(=O)NCc2cccc3ccccc23)CC2(CCCC(COC(=O)NCCc3ccccc3OC)O2)O1 (stereo not given in full),-0.0287 (inactive),-0.101,-0.623 (inactive),0.185 (inactive),-0.602 (inactive),0.0286 (inactive),-0.352,0.884 (inactive),1.15 (inactive),1.06,-0.111,-0.211,-0.521,-0.123,-1.39,0.527,-0.177 (inactive),-0.0487,-0.193,0.737 (inactive)
CC(C)=CCCC(C)=CCON=C1C[C@@H](O)[C@@H](O)[C@@H]2[C@@H]3C(=O)N(c4cccc(Oc5ccccc5)c4)C(=O)[C@@H]3CC[C@H]12,0.349 (inactive),0.0363,2.26 (inactive),1.25 (inactive),0.17 (inactive),0.722 (inactive),0.34,-1.35 (inactive),0.0399 (inactive),-0.583,0.0267,-0.796,0.285,-1.97,0.504,-0.253,0.496 (inactive),-0.203,-0.907,0.533 (inactive)
